Compound activity as filed in PubChem BioAssay.
An excerpt weighted towards active compounds, which were near 2.6% of everything screened.
TWEAK Fn14 block: inhibitors of TWEAK-Fn14 signaling, primary screen, luciferase reporter cells, uHTS | TWEAK-stimulated Fn14 reporter cells, luciferase luminescence, 8 h | 360,000 compounds, 2% hits | inhibition, % at 10 µM | AID 1159606, 2016; in the data active = inhibition above about 50%
EWS-Fli block: EWS/Fli-driven NR0B1 reporter inhibitors, primary screen, A673 cells, NR0B1 luciferase, luminescence, MLPCN library; viability-normalised; inhibition, % at 12.6 µM; 350,000 compounds, 0.67% hits;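 active = mean inhibition of at least 50% after viability correction, with every replicate also passing that limit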;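 note: firefly luciferase signal divided by Alamar Blue viability fluorescence both relative to DMSO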
KKLEB tox: cytotoxicity in KKLEB CF airway cells, primary screen, cytotoxicity control for CF NF-kB inhibitor project, cell-based, uHTS, fluorescence assay plates | KKLEB CF airway cells viability, ATPlite luminescence, overnight; hits give low values; cells stimulated with P. aeruginosa culture filtrate | activity change (cytotoxicity), % at 5 µM | 360,000 compounds, 0.36% hits | AID 602141, 2011;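 active = corrected activity change at or below -50% at 5 µM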
TROY signal inh: inhibitors of TROY-driven NF-kB signaling, primary screen, Q293 LMP1-TROYcd cells, NF-kB luciferase, uHTS. Q293 LMP1-TROYcd NF-kB luciferase reporter, 4 h. inhibition, % at 10 µM. AID 1347056, 2019. 360,000 compounds, 0.98% hits;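 active = compounds whose plate-normalised and pattern-corrected inhibition of the luciferase reporter signal at the single screening dose is 50% or more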
LGR2 antag: inhibitors of bursicon-induced LGR2 CRE-luciferase signal, primary screen, cell-based, HEK293, CRE-luciferase reporter, bursicon stimulation; AID 720647, 2013; inhibition, % at 9.99 µM; bursicon-stimulated, 4 h; Drosophila bursicon receptor LGR2 (rickets); 380,000 compounds, 0.35% hits;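 active = drop in luminescence signal, shown as inhibition above about 50% in the replicate tests, limit read from the data, passing the limit was not always enough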;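 note: agonist challenge used bursicon conditioned medium at about half maximal strength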
CF NFkB inh: inhibitors of PAF-induced NF-kB signaling, primary screen, cell-based, GFP fluorescence, uHTS; 360,000 compounds, 0.86% hits; inhibition, % at 5 µM; KKLEB NF-kB-GFP reporter, GFP fluorescence overnight;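 active = at least 50% inhibition at 5 µM, scaled per plate between neutral and stimulator controls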;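 note: PAF is a Pseudomonas aeruginosa culture filtrate used as stimulus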
Of the large screens only hits and unclear results are named; the others gave an inactive call.

CCOc1ccccc1NC(=O)N1CCCc2ccccc21	TROY signal inh 75
Cc1[nH]c2ccccc2c1CC#N	none
C[C@]12Cc3ccccc3C1CC1=N[C@@H](C3CCCCC3)O[C@@]13C[C@@H]2C(=O)N3C1CCN(Cc2ccccc2)CC1 (stereo not given in full)	none (no result: TWEAK Fn14 block, KKLEB tox, TROY signal inh, CF NFkB inh)
C[C@@H]1CN([C@H](C)CO)S(=O)(=O)c2ccc(C#CC(C)(C)O)cc2O[C@H]1CN(C)CC1CCCC1	none (no result: TWEAK Fn14 block, KKLEB tox, TROY signal inh, CF NFkB inh)
CN(C)C(=O)c1cccc(-c2ccc([C@@H]3[C@@H](CO)N4C(=O)CN(C(=O)Cc5ccccc5)C[C@@H]34)cc2)c1	none (no result: TWEAK Fn14 block, KKLEB tox, TROY signal inh, CF NFkB inh)
O=C(N/N=C/c1ccc2ncccc2c1)c1ccco1	TWEAK Fn14 block 70, TROY signal inh 51, LGR2 antag 55
C[C@@H]1CN([C@H](C)CO)C(=O)c2cc(NC(=O)C3CCCCC3)ccc2O[C@@H](C)CCCCO[C@H]1CN(C)C(=O)Cc1ccccc1	none (no result: TWEAK Fn14 block, KKLEB tox, TROY signal inh, CF NFkB inh)
COc1cc(CNCCN2CCOCC2)ccc1OCc1ccccc1Cl	TWEAK Fn14 block 101 (no result: EWS-Fli block, TROY signal inh)
Cc1ccc([N+](=O)[O-])cc1N/C=C/C(=O)c1ccco1	none
CCOC(=O)C/C(C)=N\Nc1nc(-c2ccccc2)cs1	TWEAK Fn14 block 51
C[C@@H]1CN([C@@H](C)CO)C(=O)c2cccc(NS(=O)(=O)c3ccc(Cl)cc3)c2O[C@H]1CN(C)Cc1ccc(Oc2ccccc2)cc1	none (no result: TWEAK Fn14 block, KKLEB tox, TROY signal inh, CF NFkB inh)
Cn1cnc2nc(Cl)nc(Cl)c21	TWEAK Fn14 block 54.3
COc1nc(-c2ccccc2)ccc1-c1noc(-c2cccnc2)n1	none (no result: EWS-Fli block, LGR2 antag)
CNc1nc(Cl)nc2ncn(C)c12	none
CC(=O)N1c2ccccc2Oc2cc3ccccc3cc21	none (no result: EWS-Fli block)
Oc1ccc(C[C@H]2CN([C@@H](Cc3cccc(O)c3)CN3CCC[C@@H]3CN3C(=S)NC[C@@H]3Cc3ccccc3)C(=S)N2CC2CCCCC2)cc1	TWEAK Fn14 block 55.5
CCC(CC)COC(=O)C1=C(C)NC(=O)NC1c1cc(OC)ccc1OC (stereo not given)	TWEAK Fn14 block 104
CCCCCCCCNc1ncnc2ccccc12	none (no result: EWS-Fli block, LGR2 antag)
C[N+]1=C(/C=C/Nc2ccccc2Cl)C(C)(C)c2ccccc21	none (no result: EWS-Fli block)
O=C(CNC(=O)c1nn(Cc2ccccc2)c(=O)c2ccccc12)Nc1ccc(F)c(F)c1F	KKLEB tox -56.0
C[C@H]1CN([C@@H](C)CO)C(=O)c2cc(-c3cccnc3)cnc2O[C@H]1CN(C)C(=O)C1CC1	none (no result: TWEAK Fn14 block, KKLEB tox, TROY signal inh, CF NFkB inh)
Cc1ccc(C(=O)NCCc2ccncc2)cc1	none (no result: EWS-Fli block, LGR2 antag)
Cc1ccc(S(=O)(=O)N(C)C[C@H]2Oc3c(NC(=O)c4cc(C)nn4C)cccc3C(=O)N([C@@H](C)CO)C[C@H]2C)cc1	none (no result: TWEAK Fn14 block, KKLEB tox, TROY signal inh, CF NFkB inh)
Cc1cccc(-c2cc3c(nn2)-c2ccccc2C3=O)c1	TWEAK Fn14 block 50 (no result: EWS-Fli block)
C[C@H]1CN([C@@H](C)CO)C(=O)c2cc(NC(=O)CCCN(C)C)ccc2O[C@@H]1CN(C)S(=O)(=O)c1ccccc1	none (no result: TWEAK Fn14 block, KKLEB tox, TROY signal inh, CF NFkB inh)
CC(=O)Oc1cc2c3c(c1)/C(=C1/SC(=S)NC1=O)C(=O)N3C(C)(C)C=C2C	TROY signal inh 50, CF NFkB inh 52
c1ccc(OCCNc2ccn3nc(-c4ccc(OCCN5CCOCC5)cc4)cc3n2)cc1	TWEAK Fn14 block 54
Oc1ccc(C[C@H]2CNC(=S)N2CC2CCCN2C[C@H](Cc2ccc(O)cc2)N2C[C@H](Cc3ccccc3)N(CCc3ccccc3)C2=S)cc1 (stereo not given in full)	TWEAK Fn14 block 54.9
CN1C(=O)c2cc(NS(C)(=O)=O)ccc2OC[C@H]2O[C@H](CC(=O)NC3CCCCC3)CC[C@H]21	none (no result: TWEAK Fn14 block, KKLEB tox, TROY signal inh, CF NFkB inh)
Cc1ccc(C2CC(c3cccs3)=NN2C(=O)CCl)cc1 (stereo not given)	TWEAK Fn14 block 65, EWS-Fli block 65, KKLEB tox -61, CF NFkB inh 77
COc1ccc(CN2CCOCC2)cc1OC	TWEAK Fn14 block 99 (no result: EWS-Fli block, TROY signal inh, LGR2 antag)
O=C(COC(=O)c1ccc2c(c1)OCCO2)NCCC1=CCCCC1	TWEAK Fn14 block 96 (no result: EWS-Fli block, LGR2 antag)
Cc1ccc(C(=O)N/C(=C/c2ccc(Cl)cc2)C(=O)NCC2CCCO2)cc1 (stereo not given)	TWEAK Fn14 block 77 (no result: EWS-Fli block)
COc1ccccc1C(=O)Nc1ccc2c(c1)C(=O)N(C)C[C@@H](OC)[C@@H](C)CN(CC1CC1)[C@H](C)CO2	none (no result: TWEAK Fn14 block, KKLEB tox, TROY signal inh, CF NFkB inh)
Cc1ccccc1C1=NC(C(F)(F)F)(C(F)(F)F)c2c(n(C)c(=O)n(C)c2=O)N1	none
C[C@@H]1CN([C@H](C)CO)C(=O)c2cc(NC(=O)Nc3ccc4c(c3)OCO4)ccc2O[C@@H](C)CCCCO[C@@H]1CN(C)C(=O)NC1CCCCC1	none (no result: TWEAK Fn14 block, KKLEB tox, TROY signal inh, CF NFkB inh)
CCc1ccc(NC(=O)C(CC)Sc2nc3cc4c(cc3c(=O)n2Cc2ccco2)OCO4)cc1 (stereo not given)	KKLEB tox -63 (no result: EWS-Fli block, LGR2 antag)
CCOc1ccc(C2NC(=O)NC(C)=C2C(=O)OCc2ccccc2)cc1 (stereo not given)	none
COc1cccc(-n2nnnc2S(C)(=O)=O)c1	CF NFkB inh 94 (no result: EWS-Fli block, LGR2 antag)
Cc1c(C(=O)O/N=C(\N)c2ccccn2)cccc1[N+](=O)[O-]	TWEAK Fn14 block 67 (no result: LGR2 antag)
O=C(NCc1ccc2c(c1)OCO2)c1nc(S(=O)(=O)Cc2ccccc2)ncc1Cl	TWEAK Fn14 block 72.9, TROY signal inh 60.0, CF NFkB inh 83.5 (no result: EWS-Fli block)
O=C(N/N=C/c1c[nH]c2ccccc12)c1[nH]c2ccc(Br)cc2c1-c1ccccc1	none
CCC(=O)Nc1cc2nn(-c3ccccc3)nc2cc1Cl	TWEAK Fn14 block 52 (no result: EWS-Fli block, LGR2 antag)
COc1ccc(CN(C)C(=O)c2cc(-c3ccccc3)nc3ccc(C)cc23)c(OC)c1	TWEAK Fn14 block 53 (no result: LGR2 antag)
Cc1nc(C)c(-c2csc(Nc3ccc(Cl)cn3)n2)s1	TWEAK Fn14 block 57
CC1=CN2C(=N)/C(=C/c3ccc([N+](=O)[O-])o3)C(=O)N=C2S1	EWS-Fli block 55.6, LGR2 antag inconclusive, CF NFkB inh 51.3
Cc1ccccc1CN1CCN(C/C=C/c2ccccc2)CC1	TWEAK Fn14 block 58.0 (no result: EWS-Fli block, LGR2 antag)
CC1=CN2C(=N)/C(=C/c3ccco3)C(=O)N=C2S1	TWEAK Fn14 block 81.2
O=C(Nc1ccc2ccccc2c1)c1cnccn1	none (no result: EWS-Fli block, LGR2 antag)
c1csc(C2=Nn3c(nnc3-c3ccncc3)SC2)c1	TWEAK Fn14 block 69, CF NFkB inh 66 (no result: EWS-Fli block, LGR2 antag)
